# Measurements taken from paper PMC5540273 (PLoS ONE, 2017).
# Assays:
# Conditions in all cases: concentration: 1 μM, replicates: in singlicate; n = 1
# DMPK = test system: DMPK
# DRAK1 = test system: T1, DRAK1
# T1 construct: gene STK17A
# DRAK2 = test system: T2, DRAK2
# T2 construct: gene STK17B
# DYRK1A = test system: DYRK1A
# DYRK1B = test system: DYRK1B
# DYRK2 = test system: DYRK2
# EGFR = test system: EGFR
# EIF2AK1 = test system: EIF2AK1
# EPHA1 = test system: EPHA1
# EPHA2 = test system: EPHA2
# EPHA3 = test system: EPHA3
# EPHA4 = test system: EPHA4
# EPHA5 = test system: EPHA5
# EPHA6 = test system: EPHA6
# EPHA7 = test system: EPHA7
# EPHA8 = test system: EPHA8
# EPHB1 = test system: EPHB1
# EPHB2 = test system: EPHB2
# EPHB3 = test system: EPHB3
# EPHB4 = test system: EPHB4
# 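Also: KINOMEscan kinase panel screen.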
SMILES,%Inh (DMPK),%Inh (DRAK1),%Inh (DRAK2),%Inh (DYRK1A),%Inh (DYRK1B),%Inh (DYRK2),%Inh (EGFR),%Inh (EIF2AK1),%Inh (EPHA1),%Inh (EPHA2),%Inh (EPHA3),%Inh (EPHA4),%Inh (EPHA5),%Inh (EPHA6),%Inh (EPHA7),%Inh (EPHA8),%Inh (EPHB1),%Inh (EPHB2),%Inh (EPHB3),%Inh (EPHB4)
Cc1nnc(-c2ccc3occ(-c4ccc(C(C)O)cc4)c3c2)o1 (centres unmarked),7%,19%,36%,18%,11%,0%,28%,0%,0%,0%,0%,30%,0%,52%,3%,0%,9%,15%,12%,13%
O=c1cc(N2CCOCC2)nc2n(Cc3cccc(F)c3)ccn12 [GSK2297430],12%,5%,0%,26%,0%,5%,32%,0%,14%,9%,0%,10%,0%,10%,4%,13%,0%,0%,14%,17%
N#Cc1ccc(-c2cc(-c3c[nH]nc3-c3ccccn3)ccn2)cc1 [GW693028],0%,0%,0%,17%,0%,0%,0%,6%,17%,2%,18%,2%,0%,0%,44%,39%,7%,8%,5%,11%
Cc1cccc(-c2nc(-c3ccc(S(C)(=O)=O)cc3)sc2-c2ccncc2)c1,0%,0%,0%,0%,7%,0%,0%,1%,0%,10%,9%,48%,1%,44%,19%,21%,14%,13%,34%,41%
Fc1ccc(-c2ncn(CCCN3CCOCC3)c2-c2ccccn2)cc1 [SB-211742],17%,0%,0%,11%,37%,5%,12%,0%,17%,31%,0%,8%,0%,0%,0%,9%,20%,0%,20%,28%
Fc1ccc(-c2nn3c(OCC(F)(F)F)cccc3c2-c2ccncc2)cc1 [GW514784],0%,18%,0%,3%,0%,10%,20%,0%,8%,7%,24%,3%,0%,11%,0%,13%,16%,0%,6%,1%
CC(C)(C)n1cnc2c(N)ncnc21 [SKF-97359],9%,0%,6%,0%,61%,0%,39%,0%,0%,0%,0%,0%,0%,0%,0%,7%,0%,0%,0%,0%
CCc1nc(-c2cccc(C)c2)c(-c2ccnc(NCc3ccccc3)c2)s1,0%,2%,16%,0%,23%,2%,0%,0%,0%,1%,0%,0%,0%,17%,4%,11%,15%,6%,0%,3%
COc1cc2c(cc1OC[C@@H](O)CO)ncc1c3ccc(C#N)cc3[nH]c21,0%,98.7%,99.7%,99%,83%,86%,0%,0%,4%,0%,0%,8%,11%,10%,0%,0%,0%,0%,14%,4%
CCn1cnc2c(N)ncnc21 [GW345098],0%,6%,9%,0%,28%,12%,15%,0%,6%,14%,0%,7%,16%,17%,3%,1%,7%,0%,17%,14%
